# Measured values taken from publication PMC5540273 (PLoS ONE, 2017).
# Test system: SRPK2
# Settings: concentration: 1 μM, replicates: in singlicate; n = 1
# 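Also: KINOMEscan kinase panel screen.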
row,Compound,%Inh [%]
1,c1ccc(Oc2ccc(Nc3ccnc4cc(-c5ccc(CNCCN6CCOCC6)o5)ccc34)cc2)nc1 [GW567145],58
2,Cn1cc(-c2[nH]c3cc(NC(=O)[C@H](N)C4CCCCC4)cc4c3c2C=NNC4=O)cn1,77
3,O=C(Nc1cccc(-c2nn3ccccc3c2-c2ccnc(Nc3cccc(F)c3)n2)c1)c1c(F)ccc(F)c1Cl [GSK357952],0
4,Cc1ccc(C)c(NC(=O)NC2CCN(c3ccnc(Nc4ccc(F)cc4)n3)C2)c1 (stereo not shown) [GSK1379720],49
5,O=C(Nc1n[nH]c2cc(-c3ccoc3)ccc12)C1CC1 [SB-738481],0
6,COc1cccc(C(=O)Nc2cccc(Oc3ccc4nc(NC(=O)C5CC5)cn4n3)c2)c1,29
7,Cc1ccc(S(=O)(=O)Nc2ccc(Nc3nccc(Nc4cccc5[nH]ncc45)n3)cc2)cc1 [GSK581271],5
8,CN(C)Cc1ccc(-c2ccc3c(Nc4ccc(Oc5ccccn5)cc4)ccnc3c2)o1 [GW567148],0
9,Nc1ncc(-c2ccc3nccc(-c4ccncc4)c3c2)cc1S(=O)(=O)N1CCOCC1 [GSK1627798],0
10,CC(=O)Nc1nc2cnc(Nc3cc(NC(=O)c4cccc(C5(C#N)CC5)c4Cl)ccc3C)nc2s1,5
11,Cl.Cl.NCC(NC(=O)c1cc(-c2ccccc2)c(-c2ccnc3[nH]ccc23)s1)c1ccccc1 (stereo not shown) [GSK1321561],0
12,COc1cccc(C2=C(Nc3ccc(Cl)c(C(=O)O)c3)C(=O)NC2=O)c1 [SB-390769],0
13,O=c1[nH]cc(-c2ccc(N3CCOCC3)cc2)c2sc(-c3cn[nH]c3)cc12 [GSK2276055],0
14,Cn1cc(-c2ccc3c(c2)CCN3C(=O)Cc2cccc(F)c2)c2c(N)ncnc21 [GSK2603358],0
15,CN1CCN(CCCNc2nccc(-c3c(-c4ccc(F)cc4)nn4cc(C(F)(F)F)ccc34)n2)CC1 [GW621581],0
16,Cc1ccc(C(=O)Nc2ccc(Nc3ccnc4cc(-c5nccs5)ccc34)cc2O)cc1.Cl [GW494702],31
17,CC(C)(C)c1ccc2nccc(Nc3cccc(O)c3)c2c1 [GW856795],9

row,Compound,%Inh [%]
1,Nc1n[nH]c2cnc(-c3ccccc3)cc12 [SB-642124],3
2,CCc1ccc(-c2ccc3c(c2)-c2c(cnn2C)S(=O)(=O)N3C)cc1,0
3,O=C(Nc1n[nH]c2nc(-c3ccc(O)cc3)ccc12)C1CC1 [SB-710363],0
4,CC(=O)N1CCN(c2ccc(Nc3nccc(-c4sc(C(C)C)nc4-c4cccc(NS(=O)(=O)c5cccc(Cl)c5)c4)n3)cn2)CC1 [GSK1660437],0
5,c1ccc(-c2n[nH]cc2Nc2ccnc3ccccc23)nc1 [GW694077],46
6,Oc1cc(Nc2ccnc3cc(I)ccc23)ccc1F [GW552771],0
7,COc1ccc(Nc2nccc(N3CCC(NC(=O)Nc4cccc(OC)c4)C3)n2)cc1 (stereo not shown) [GSK1379742],0
8,COc1cc(Nc2nccc(-c3c(-c4cccc(NC(=O)c5c(F)cccc5F)c4)nn4ccccc34)n2)cc(OC)c1OC [GSK323521],21
9,c1ccc(-c2cnc3nccnn23)cc1 [AH20685],0
10,C[C@@H](Oc1cc(-n2cnc3cc(-c4ccnc(NCCS(C)(=O)=O)c4)ccc32)sc1C(N)=O)c1ccccc1Cl [GSK907232],0
11,COc1cc(Nc2ncc3c(C)nc(-c4cc5ccccc5[nH]4)n3n2)cc(OC)c1OC [GW869516],6
12,Cl.c1ccc(-c2ccc3c(Nc4ccc5[nH]ncc5c4)ccnc3c2)nc1 [GW440137],0
13,Cl.c1ccc(-c2ccc3c(Nc4ccc5[nH]ccc5c4)ccnc3c2)nc1 [GW440138],22
14,Cl.NC(=O)c1cccc(Nc2nccc(Nc3ccc(Oc4c(Cl)cccc4Cl)c(Cl)c3)n2)c1 [GW659009],0
15,O=C(Nc1ccccc1F)NC1CCN(c2ccnc(Nc3ccc(F)cc3)n2)CC1 [GSK1379800],25
16,COc1ccc(-c2coc3ccc(-c4nnc(SCc5ccc(OC)c(C(F)(F)F)c5)o4)cc23)cc1,0
17,Clc1ccc(-c2nn3ncccc3c2-c2ccnc(Nc3ccc4c(c3)OCCO4)n2)cc1 [GW829116],0
